Screens as filed in PubChem BioAssay.
Shown are actives, neighbours in structure and some others; about 6% of the full set was active somewhere.
D1 antagonist – Antagonist of Human D 1 Dopamine Receptor: qHTS | D(1A) dopamine receptor (Homo sapiens), P21728 | HEK293 TREx D1 cells, calcium flux, dopamine EC80; hits give low values | activity change, negative = inhibition, % at 10 µM | 360,000 compounds, 3.2% hits; in the data active = activity change below about -30%
Target sequence (P21728 whole entry, looked up): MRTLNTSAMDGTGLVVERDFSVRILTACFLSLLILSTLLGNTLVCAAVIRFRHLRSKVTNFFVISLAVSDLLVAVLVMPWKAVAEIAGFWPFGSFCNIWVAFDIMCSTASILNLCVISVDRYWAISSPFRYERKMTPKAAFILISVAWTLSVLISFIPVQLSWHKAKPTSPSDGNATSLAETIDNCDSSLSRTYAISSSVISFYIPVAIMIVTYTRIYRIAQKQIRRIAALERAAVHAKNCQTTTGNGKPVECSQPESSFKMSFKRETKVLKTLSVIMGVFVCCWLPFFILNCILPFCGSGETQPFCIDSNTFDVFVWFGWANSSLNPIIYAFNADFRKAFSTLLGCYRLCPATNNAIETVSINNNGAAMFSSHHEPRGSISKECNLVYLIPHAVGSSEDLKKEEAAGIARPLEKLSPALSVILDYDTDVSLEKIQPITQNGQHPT
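Kinetic fluorescence of a calcium dye serves as the read-out. D1-expressing Hek293 Trex cells, induced overnight at 30 C, are exposed to compound for 180 s before an EC80 dopamine addition, then read 180 s further.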
D3 ag – qHTS of D3 Dopamine Receptor Agonist: qHTS; D3R DiscoveRx beta-arrestin cells, luminescence, 90 min; max activation, %; 410,000 compounds, 0.58% hits; AID 652048, 2013; in the data active = max activation above about 30%
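Agonist mode: compounds and dopamine controls were applied to plated cells for 90 min at 37 degrees C after an overnight attachment at 1500 cells/well. Luminescent read-out followed 30 - 60 minutes at room temperature with DiscoveRx detection reagent.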
D1 agonist – Allosteric Agonists of the Human D1 Dopamine Receptor: qHTS; activation, % at 2 µM; HEK293 T-REx D1 cells, calcium flux, agonist mode; D(1A) dopamine receptor (Homo sapiens), P21728; 360,000 compounds, 1% hits; AID 504660, 2011; in the data active = activation above about 30%
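Agonism was scored from calcium flux recorded over 180 s (1 read/s) after pintool compound addition, following a 10-cycle baseline. Cells were inducible force-coupled HEK293 TREx D1, plated overnight at 30 C and loaded with no-wash calcium dye.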
D1 PAM – Potentiators of Human D1 Dopamine Receptor: qHTS; 360,000 compounds, 0.036% hits; D(1A) dopamine receptor (Homo sapiens), P21728; potentiation, % at 10 µM; HEK293 TREx D1 cells, calcium flux, dopamine EC20 potentiation; in the data active = potentiation above about 30%
DRD3 antagonist – qHTS of D3 Dopamine Receptor Antagonist: qHTS; D3R cells, DiscoveRx beta-arrestin luminescence, antagonist mode; hits give low values; max response, negative = inhibition, %; 360,000 compounds, 2.5% hits; AID 652054, 2013; in the data active = max response below about -50%; inconclusive = no clear call, values can overlap the other calls
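Cells plated overnight at 1500 cells/well, then exposed to library compounds with dopamine controls for 90 minutes at 37 degrees C. DiscoveRx reagent added for 30–60 minutes at room temperature; luminescence read, quantitative HTS format.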
Of the large screens only hits and unclear results are named; the others gave an inactive call.

Cc1oc(-c2cccc(Cl)c2)nc1CSc1nnc(C)n2c1cc1occc12	none (no result: DRD3 antagonist)
CC(=O)NC(c1ccccc1)c1nc(-c2cccnc2)cs1 (centres undefined)	none (no result: D1 antagonist, D1 agonist, D1 PAM)
COc1ccc(-c2noc(-c3ccc(N4CCC(C)CC4)c([N+](=O)[O-])c3)n2)cc1OC	D1 antagonist -42 (no result: DRD3 antagonist)
COc1cccc(NC(=O)C2CCCN2C(=O)Nc2cccc(F)c2)c1 (centres undefined)	none
CCOc1ccccc1CNC(=O)CSc1n[nH]c(-c2ccccc2Cl)n1	none (no result: DRD3 antagonist)
CC1(C(=O)NCc2ccccc2Br)CCN1Cc1ccc(-c2ccccc2)o1 (centres undefined)	none (no result: D1 antagonist, D1 agonist, D1 PAM)
C[C@H](NC(=O)c1[nH]cnc1C(=O)Nc1ccc(CNC(=O)OC(C)(C)C)cc1)C(=O)OCc1ccccc1	D3 ag 80
COc1cc(OC)c(N(C)C(=O)c2cc3c(s2)-c2ccccc2OC3)cc1Cl	none (no result: DRD3 antagonist)
O=C(NC1CCN(Cc2ccc3ccccc3c2)CC1)c1ccccc1	DRD3 antagonist -74
CN(Cc1ccccc1)c1ccc(C(CC(N)=O)NC(=O)c2ccc(Br)cc2)cc1[N+](=O)[O-] (centres undefined)	DRD3 antagonist -52
CCOc1ccc(NC(=O)c2c(C)nn(-c3ccc(F)cc3)c2-n2cccc2)cc1	none (no result: DRD3 antagonist)
Cc1ccc(C(=O)Nc2ccccc2C(=O)O)cc1S(=O)(=O)Nc1ccc(Br)cc1	D3 ag 34 (no result: D1 antagonist, D1 agonist, D1 PAM)
CN(C)c1ccc(S(=O)(=O)N2CCCCC2)cc1NC(=O)CN1C(=O)NC2(CCCC2)C1=O	D1 antagonist -42
C[C@H](CO)N1C[C@H](C)[C@H](CN(C)S(=O)(=O)c2cccc(C#N)c2)OCc2cnnn2CCCC1=O	none (no result: D1 antagonist, D1 agonist, D1 PAM)
CC(C)C(=O)Nc1nnc(SCC(=O)Nc2ccc3c(c2)OCCO3)s1	none
Cc1ccc(C)c(N2CCN(c3nc4ccccc4n4nnnc34)CC2)c1	none (no result: DRD3 antagonist)
CCC(C(=O)OCC(=O)N1CCN(S(=O)(=O)c2ccc(C)cc2C)CC1)c1ccccc1 (centres undefined)	D1 agonist 48.9 (no result: D1 PAM)
O=C(NC1(C(F)(F)F)NC(=O)N(CCc2ccccc2)C1=O)c1ccccc1Cl (centres undefined)	none (no result: DRD3 antagonist)
O=C1OC(c2ccccc2)=C/C1=C\N1CCOCC1	DRD3 antagonist inconclusive
O=[N+]([O-])c1cc(/C=N\Nc2nc(-c3ccccc3)cs2)ccc1O	none
COc1ccc(C)cc1S(=O)(=O)N1CCCCCC1	none
CC1CCc2c(sc(NC(=O)c3cccn3C)c2C(N)=O)C1 (centres undefined)	none (no result: D1 antagonist, D1 agonist, D1 PAM)
Cc1cc(C)nc(SCc2nc3ncccn3c2Br)n1	DRD3 antagonist -52
O=C(OC1CCCCC1=O)c1ccc(S(=O)(=O)Nc2ccccc2)cc1 (centres undefined)	D1 agonist 35.3
CCCCN1CCc2c(c3ccccc3n2Cc2ccccc2)C1	DRD3 antagonist -93
CN(C)S(=O)(=O)c1ccc2c(c1)/C(=C/c1cc3c([nH]1)CCCC3)C(=O)N2	D1 agonist 171, DRD3 antagonist -86
CCOc1cc(C(=O)Nc2ccc(-c3nc4cc(Cl)ccc4o3)cc2)cc(OCC)c1OCC	none (no result: DRD3 antagonist)
CSCC(C)N1CCC(CO)(CCc2ccccc2)CC1 (centres undefined)	none
Cc1nn(CC(=O)O)c(C)c1[N+](=O)[O-]	none
CCc1ccccc1NC(=O)c1ncoc1-c1ccco1	none (no result: DRD3 antagonist)
COc1ccc(C(=O)Nc2cccc(C(=O)N/N=C/c3ccc(OC)cc3OC)c2)cc1	D1 antagonist -48
O=C(C1=C[C@@H](c2ccccc2)C[C@@H](OCc2ccc(CO)cc2)O1)N1CCN(Cc2ccc3c(c2)OCO3)CC1	DRD3 antagonist inconclusive
Nc1nc2c(ncn2[C@@H]2O[C@H](CNCC3=Cc4cc(O)ccc4OC3)[C@@H](O)[C@H]2O)c(=O)[nH]1	none (no result: D1 antagonist, D1 agonist, D1 PAM)
CC(C)(C)OC(=O)N1CCC(c2c(C(=O)N3CCCCC3)cnn2-c2cccc(F)c2)CC1	none (no result: DRD3 antagonist)
C=CCn1c(Cc2ccccc2)nc2c(cnn2-c2ccccc2)c1=O	D3 ag 39
COc1ccc(S(=O)(=O)N2CCCC2CNC(=O)C(=O)Nc2cccc(F)c2)cc1 (centres undefined)	none
Cc1cc(C)cc(NC(=O)CCc2nnc3n(C)c(=O)c4sccc4n23)c1	D1 antagonist -46 (no result: DRD3 antagonist)
O=C1NC2(C=Cc3c(ccc4ccccc34)O2)Oc2ccccc21 (centres undefined)	DRD3 antagonist -51
COc1ccccc1NS(=O)(=O)c1ccc(C(=O)N2CCCC(C(F)(F)F)C2)cc1 (centres undefined)	none
